About 79,000 compounds went through this panel and 15% of them were active in at least one assay; those are over-represented in the sample as a whole. Active and inactive are the calls of the source. No stated cut-off is given here; in the data, active means growth inhibition above about 70%; inactive means the rest.
Assays:
[1] = NCI Yeast Anticancer Drug Screen. Data for the rad52 strain (AID 147);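 further: 0% = growth of vehicle-treated control cultures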; conditions: S. cerevisiae rad52 mutant growth inhibition, hits give high values
How it was run: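 Measured: yeast growth inhibition. System: strain with a defined DNA damage repair alteration. Reference: vehicle-treated control cultures.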

[2] = NCI Yeast Anticancer Drug Screen. Data for the wt1 strain (AID 149);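 further: 0% = growth of vehicle-treated wt1 cultures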; conditions: S. cerevisiae wt1 strain (SPY 50644) growth inhibition, hits give high values
How it was run: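 Each compound is tested on wt1 yeast and the loss of growth versus vehicle gives the inhibition value.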

[3] = NCI Yeast Anticancer Drug Screen. Data for the mgt1 strain (AID 153); conditions: S. cerevisiae mgt1 mutant growth inhibition, hits give high values
How it was run: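 After exposure of the mgt1 yeast mutant to compound, growth was measured and reported as inhibition compared with vehicle controls.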

[4] = NCI Yeast Anticancer Drug Screen. Data for the rad50 strain (AID 155);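 further: 0% = growth of vehicle-only cultures of the same strain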; conditions: S. cerevisiae rad50 strain growth inhibition, hits give high values
How it was run: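 Vehicle-treated cultures provide the reference for the growth inhibition reported for compound-exposed, repair-deficient yeast.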

[5] = NCI Yeast Anticancer Drug Screen. Data for the mec2-1 strain (AID 157); conditions: S. cerevisiae mec2-1 strain, hits give high values
How it was run: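 Test agents were screened against the mec2-1 yeast strain, with defined DNA repair or cell cycle alteration. Growth was scored as inhibition against vehicle-only controls.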

[6] = NCI Yeast Anticancer Drug Screen. Data for the rad14 strain (AID 159);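 further: 0% = growth of vehicle-treated control cultures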; conditions: S. cerevisiae rad14 strain growth inhibition, hits give high values
How it was run: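 Inhibition of growth is reported for a repair-deficient yeast mutant following compound treatment, calculated relative to cultures that received vehicle.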

[7] = NCI Yeast Anticancer Drug Screen. Data for the sgs1 mgt1 strain (AID 161);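 further: 0% = growth of cultures given vehicle only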; conditions: S. cerevisiae sgs1 mgt1 strain, hits give high values
How it was run: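 Inhibition of yeast growth, normalised to vehicle-treated controls, is reported for a strain bearing genetic alterations in DNA damage repair.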

[8] = NCI Yeast Anticancer Drug Screen. Data for the CLN2oe strain (AID 163);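 further: 0% = growth of vehicle-only control cultures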; conditions: S. cerevisiae CLN2oe strain, hits give high values
How it was run: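 Here, growth inhibition in a cell-cycle-altered yeast strain after compound exposure was quantified against vehicle control growth.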

[9] = NCI Yeast Anticancer Drug Screen. Data for the cln2 rad14 strain (AID 165);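 further: 0% = growth equal to vehicle treated cultures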; conditions: S. cerevisiae cln2 rad14 strain, hits give high values
How it was run: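 Growth of compound-exposed yeast (cln2 rad14 genotype) measured and expressed as inhibition relative to vehicle.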

[10] = NCI Yeast Anticancer Drug Screen. Data for the bub3 strain (AID 167); conditions: S. cerevisiae bub3 mutant strain, hits give high values
How it was run: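 Mutant yeast screening strain plus compound; vehicle-treated cultures serve as the 0% inhibition reference.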

[11] = NCI Yeast Anticancer Drug Screen. Data for the wt2 strain (AID 169); conditions: S. cerevisiae wt2 strain growth inhibition, hits give high values
How it was run: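 Genetically defined yeast strains from a DNA-repair/cell-cycle panel were used. Compound-exposed yeast growth was measured, and the inhibition was calculated relative to vehicle treatment.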

[12] = NCI Yeast Anticancer Drug Screen. Data for the mlh1 strain (AID 171);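 further: 0% = growth of vehicle-treated control cultures of the same strain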; conditions: S. cerevisiae mlh1 strain growth inhibition, hits give high values
How it was run: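 Here the genetically defined yeast mutant is grown with each compound, and the extent to which its growth falls below that of vehicle-exposed cells is reported.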

[13] = NCI Yeast Anticancer Drug Screen. Data for the mlh1 rad18 strain (AID 175); conditions: S. cerevisiae mlh1 rad18 strain growth inhibition, hits give high values
How it was run: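 In this whole-cell yeast screen, a strain with altered DNA damage repair is challenged with compound, and its growth is measured against matched vehicle-treated controls.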

[14] = NCI Yeast Anticancer Drug Screen. Data for the rad18 strain (AID 177); conditions: S. cerevisiae rad18 mutant growth inhibition, hits give high values
How it was run: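 Screen uses a yeast strain with a defined lesion in DNA damage repair; compound effect is read as loss of growth compared to untreated vehicle cultures.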

[15] = NCI Yeast Anticancer Drug Screen. Data for the rad50EPP+ strain (AID 151);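 further: 0% = growth of vehicle-treated control cultures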; conditions: S. cerevisiae rad50 mutant strain, hits give high values
How it was run: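 One strain with a rad50 alteration (rad50EPP+) was compound-treated, its growth then compared to that of vehicle controls.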

[16] = NCI Yeast Anticancer Drug Screen. Data for the sgs1 strain (AID 173);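 further: 0% = growth of vehicle-only control cultures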; conditions: S. cerevisiae sgs1 mutant, hits give high values
How it was run: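 Relative growth inhibition, referenced to vehicle, was determined in a yeast strain with a defined alteration affecting DNA damage repair or cell cycle control after compound exposure.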

[17] = at 5.0 µM (retest, dose inferred, filed as 0.5)
[18] = at 50.0 µM (retest, dose inferred, filed as 5.0)

Measured: growth inhibition

CC(C(=O)N1C(=O)N(C(=O)[C@H](C)C(O)c2ccccc2)[C@H](c2ccccc2)[C@H]1c1ccccc1)[C@@H](O)c1ccccc1 (stereo partly drawn)
inactive: [1]; at 1.2 µM -1% | [1]; at 3.7 µM -2% | [1]; at 11.0 µM 11% | [1]; at 33.0 µM 37% | [1]; at 100.0 µM 62% | [2]; at 1.2 µM 1% | [2]; at 3.7 µM -1% | [2]; at 11.0 µM -2% | [2]; at 33.0 µM 17% | [2]; at 100.0 µM 36% | [3]; at 1.2 µM -6% | [3]; at 3.7 µM -9% | [3]; at 11.0 µM 4% | [3]; at 33.0 µM 25% | [3]; at 100.0 µM 59% | [4]; at 1.2 µM -7% | [4]; at 3.7 µM -15% | [4]; [17] -5% | [4]; at 11.0 µM -9% | [4]; at 33.0 µM 41% | [4]; [18] 39% | [4]; at 100.0 µM 56% | [5]; at 1.2 µM -5% | [5]; at 3.7 µM -1% | [5]; [17] -14% | [5]; at 11.0 µM 8% | [5]; at 33.0 µM 33% | [5]; [18] 51% | [5]; at 100.0 µM 55% | [6]; at 1.2 µM -7% | [6]; at 3.7 µM -12% | [6]; at 11.0 µM 1% | [6]; at 33.0 µM 15% | [6]; at 100.0 µM 36% | [7]; [17] -12% | [7]; [18] 38% | [8]; at 1.2 µM -11% | [8]; at 3.7 µM -13% | [8]; at 11.0 µM 12% | [8]; at 33.0 µM 36% | [8]; at 100.0 µM 51% | [9]; [18] 59% | [10]; at 1.2 µM -4% | [10]; at 3.7 µM -3% | [10]; [17] -27% | [10]; at 11.0 µM 5% | [10]; at 33.0 µM 23% | [10]; at 100.0 µM 48% | [11]; at 1.2 µM -8% | [11]; at 3.7 µM -7% | [11]; at 11.0 µM 4% | [11]; at 33.0 µM 41% | [11]; at 100.0 µM 62% | [12]; at 1.2 µM -3% | [12]; at 3.7 µM -4% | [12]; at 11.0 µM 14% | [12]; at 33.0 µM 45% | [12]; at 100.0 µM 57% | [13]; [17] 7% | [13]; [18] 37% | [14]; at 1.2 µM 0% | [14]; at 3.7 µM 6% | [14]; at 11.0 µM 25% | [14]; at 33.0 µM 45% | [14]; at 100.0 µM 53%
active: [4]; at 50.0 µM 80.1% | [5]; at 50.0 µM 73.2% | [7]; at 50.0 µM 83.4% | [9]; [17] 71% | [9]; at 50.0 µM 77.2% | [10]; [18] 90% | [10]; at 50.0 µM 84.2% | [13]; at 50.0 µM 82.2%

O=C1Nc2ccc(Cl)c(I)c2C1=O
active: [1]; at 100.0 µM 84% | [15]; at 100.0 µM 79% | [4]; at 100.0 µM 88% | [6]; at 100.0 µM 84% | [10]; [18] 70% | [10]; at 50.0 µM 79% | [10]; at 100.0 µM 90% | [12]; at 100.0 µM 83% | [16]; at 100.0 µM 92% | [14]; at 100.0 µM 91%
inactive: [1]; at 1.2 µM 3% | [1]; at 3.7 µM 10% | [1]; at 11.0 µM 7% | [1]; at 33.0 µM 32% | [15]; at 1.2 µM 28% | [15]; at 3.7 µM 35% | [15]; at 11.0 µM 44% | [15]; at 33.0 µM 65% | [3]; at 1.2 µM -11% | [3]; at 3.7 µM -13% | [3]; at 11.0 µM -5% | [3]; at 33.0 µM -3% | [3]; at 100.0 µM 59% | [4]; at 1.2 µM -6% | [4]; at 3.7 µM -11% | [4]; [17] -13% | [4]; at 11.0 µM -23% | [4]; at 33.0 µM 26% | [4]; [18] 60% | [4]; at 50.0 µM 35.5% | [5]; at 1.2 µM 2% | [5]; at 3.7 µM 16% | [5]; [17] 3% | [5]; at 11.0 µM 16% | [5]; at 33.0 µM 10% | [5]; [18] 6% | [5]; at 50.0 µM 62.4% | [5]; at 100.0 µM 58% | [6]; at 1.2 µM 8% | [6]; at 3.7 µM -1% | [6]; at 11.0 µM 1% | [6]; at 33.0 µM 11% | [7]; [17] -1% | [7]; [18] 17% | [7]; at 50.0 µM 41.9% | [8]; at 1.2 µM 5% | [8]; at 3.7 µM 21% | [8]; at 11.0 µM -1% | [8]; at 33.0 µM 5% | [8]; at 100.0 µM 47% | [9]; [17] 1% | [9]; [18] 32% | [9]; at 50.0 µM 37.1% | [10]; at 1.2 µM -14% | [10]; at 3.7 µM -5% | [10]; [17] -23% | [10]; at 11.0 µM -4% | [10]; at 33.0 µM 5% | [11]; at 1.2 µM -1% | [11]; at 3.7 µM 0% | [11]; at 11.0 µM 3% | [11]; at 33.0 µM 2% | [11]; at 100.0 µM 52% | [12]; at 1.2 µM 31% | [12]; at 3.7 µM 29% | [12]; at 11.0 µM 27% | [12]; at 33.0 µM 36% | [16]; at 1.2 µM 21% | [16]; at 3.7 µM 23% | [16]; at 11.0 µM 26% | [16]; at 33.0 µM 36% | [14]; at 1.2 µM 28% | [14]; at 3.7 µM 30% | [14]; at 11.0 µM 29% | [14]; at 33.0 µM 41%

CCOC(=O)c1cc(-c2ccc(Cl)cc2)c([N+](=O)[O-])n1C
inactive: [1]; at 1.2 µM 12% | [1]; at 3.7 µM 24% | [1]; at 11.0 µM 41% | [15]; at 1.2 µM 16% | [15]; at 3.7 µM 23% | [15]; at 11.0 µM 48% | [3]; at 1.2 µM -10% | [3]; at 3.7 µM -2% | [3]; at 11.0 µM 1% | [4]; at 1.2 µM 9% | [4]; at 3.7 µM 26% | [4]; [17] -12% | [4]; at 11.0 µM 34% | [5]; at 1.2 µM 15% | [5]; at 3.7 µM 23% | [5]; [17] -8% | [5]; at 11.0 µM 23%
active: [1]; at 33.0 µM 90% | [1]; at 100.0 µM 96% | [15]; at 33.0 µM 78% | [15]; at 100.0 µM 93% | [3]; at 33.0 µM 84% | [3]; at 100.0 µM 96% | [4]; at 33.0 µM 89% | [4]; [18] 97% | [4]; at 50.0 µM 88.4% | [4]; at 100.0 µM 95% | [5]; at 33.0 µM 96% | [5]; [18] 96% | [5]; at 50.0 µM 90.3%

Reference: PubChem BioAssay (NCI)
